Assay results published in PubChem BioAssay (NCI).
The panel holds about 83,000 compounds, 20% with a hit somewhere; the sample as a whole holds those more often.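 Each cell line was grown in a 96-well plate and treated with one concentration of compound for 48 hours. Values below 10 were considered active.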 A number with no mark means an inactive call. Active and inactive are the calls of the source.

Columns and labels:
Experiment in all cases: NCI-60 one-dose screen, 48 h (100 = growth as untreated, 0 = no growth, -100 = all killed)
Details in all cases: 10 µM
BT-549 breast = system: BT-549 breast
SW-620 colon = system: SW-620 colon
MCF7 breast = system: MCF7 breast
HCT-116 colon = system: HCT-116 colon
HCC-2998 colon = system: HCC-2998 colon
KM12 colon = system: KM12 colon
MDA-MB-435 melanoma = system: MDA-MB-435 melanoma

Compound	growth (BT-549 breast)	growth (SW-620 colon)	growth (MCF7 breast)	growth (HCT-116 colon)	growth (HCC-2998 colon)	growth (KM12 colon)	growth (MDA-MB-435 melanoma)
O=C1/C(=C/c2ccc([N+](=O)[O-])s2)Oc2ccccc21	-83.2% (active)	-61.3% (active)	1.53% (active)	-45.4% (active)	-71.4% (active)	-58.9% (active)	–
CN(C)CC(O)c1ccc2cc(Br)c3ccccc3c2c1 (configuration not stated)	75.8%	63.7%	35.1%	41.2%	25.8%	–	–
CC(=O)n1c(-c2ccc(Cl)c(Cl)c2)cn(-c2ccc(Cl)cc2)c1=O	0.373% (active)	38.7%	21.9%	17.8%	21.6%	49.8%	–
Nc1ccccc1NC(=O)CCCCC(=O)Nc1ccc2c(c1)/C(=C/c1ccc[nH]1)C(=O)N2	33.9%	91.3%	35%	82.7%	87.5%	15.9%	–
C[C@@H]1C=C2C(=O)O[C@@H]3CC[C@H](C1)[C@]23O	54.4%	48.8%	36.8%	48.7%	99.9%	100%	–
CCN(CCCCCCCCCCN1CC(=O)N(CCCCCCCCCCN(CC)Cc2ccccc2OC)CC1=O)Cc1ccccc1OC	-50.7% (active)	–	-89.2% (active)	-95.2% (active)	–	-76.2% (active)	-72% (active)
COc1cc2cc3c(nc2cc1OC)CCN3Cc1ccc(NC(=O)Nc2ccc(F)cc2F)cc1	76.7%	100%	81.3%	81.3%	85.1%	87.2%	–
COc1ccccc1CNCCN1C(=O)c2ccc3c4c(ccc(c24)C1=O)C(=O)N(CCNCc1ccccc1OC)C3=O	-94% (active)	–	-69.2% (active)	-92.6% (active)	–	-96.6% (active)	-80.2% (active)
CC(C)C[C@H](NC(=O)[C@H](Cc1cccc2ccccc12)NS(=O)(=O)c1cccc2cccnc12)B(O)O	-49.8% (active)	-16% (active)	9.94% (active)	-91.2% (active)	-89.2% (active)	-73.8% (active)	–
N#CCCN(NC(=O)OCc1ccccc1)C(=O)OCc1ccccc1	109%	102%	107%	95.4%	106%	109%	–
COc1cc(Cl)cc(-c2nn(-c3cccc(NC(=O)c4ccc(Cl)c(Cl)c4)c3)cc2-c2ccncc2)c1	85.2%	84.2%	57.7%	44.1%	77.8%	62.3%	–
N#Cc1cccc(OCc2nc(N)nc(N)c2-c2ccc(Cl)c(Cl)c2)c1	40.1%	17.9%	28.5%	12.1%	29.8%	25.2%	–
COc1cc(Cl)cc(-c2nn(-c3cccc(NC(=O)Nc4ccc(Cl)c(C(F)(F)F)c4)c3)cc2-c2ccncc2)c1	9.81% (active)	12.7%	2.57% (active)	3.39% (active)	18.1%	–	–
C[C@]12CC[C@@H]3c4ccc(O)cc4C[C@@H](O)[C@H]3[C@@H]1CC[C@@H]2O	102%	110%	115%	105%	118%	111%	–
COc1ccc(C2CC(c3ccc(N(C)C)cc3)=NN2c2ccc(S(N)(=O)=O)cc2)cc1 (configuration not stated)	75%	58%	20.5%	18.7%	75%	29.1%	–
CCN(CC)CCNC(=O)c1ccc(NC(C)=O)cc1	106%	107%	101%	105%	102%	108%	–
COc1ccc2nc3ccccc3c(NCCNCC(C)O)c2c1 (configuration not stated)	30.9%	0.102% (active)	4.08% (active)	0.194% (active)	-11.8% (active)	9.48% (active)	–
CCN(CC)CCC(CNc1c(C)cnc2cc(Cl)ccc12)c1ccc(Cl)cc1 (configuration not stated)	67.7%	51.2%	39.7%	23%	26.7%	79.8%	–
COc1cc(NC(=O)CCSc2nc3ccc(C)cc3c(=O)n2Cc2ccccc2)cc(OC)c1OC	95.5%	84.5%	77.6%	35%	112%	–	–

Compound	growth (BT-549 breast)	growth (SW-620 colon)	growth (MCF7 breast)	growth (HCT-116 colon)	growth (HCC-2998 colon)	growth (KM12 colon)	growth (MDA-MB-435 melanoma)
Cc1cc(O)c(C(C)(C)C)cc1Sc1cc(C(C)(C)C)c(O)cc1C	65.9%	–	34.7%	29%	–	47%	54.8%
Cn1c(N)c(N=Nc2ccc(S(=O)(=O)Nc3nccs3)cc2)c(=O)n(C)c1=O	97.9%	99%	101%	109%	95.9%	104%	–
CC(C)=CCc1ccc(O)c(=O)cc1C(C)C	-2.13% (active)	34.1%	21.5%	17.3%	7.5% (active)	26.4%	–
O=C(C[n+]1ccccc1)c1ccc2ccccc2c1	100%	–	98.1%	91.2%	–	93.1%	102%
O=C1/C(=C\c2ccccc2)CN(C(=O)c2ccccc2)C/C1=C\c1ccccc1	2.1% (active)	-62.3% (active)	-36.9% (active)	-81.4% (active)	-77.9% (active)	–	–
N=c1nc(N)ncn1-c1ccccc1	107%	107%	92.4%	97.4%	101%	108%	–
CO/N=C(/C(=O)NC1C(=O)N2C(C(=O)O)=C(COC(N)=O)CSC12)c1ccco1 (configuration not stated)	108%	110%	94.2%	104%	104%	113%	–
COc1ccc(S(=O)(=O)NCCCNc2nccc(-c3c(-c4ccc(F)cc4)nc4sccn34)n2)cc1	70.6%	74.8%	33.6%	42.1%	65.5%	40.6%	–
Cc1cc(C)c(CCc2cc(C)c(C)cc2C)cc1C	–	105%	105%	106%	101%	106%	98%
CCN1CCC(CCOC)(CN2c3ccccc3Sc3ccc(Cl)cc32)C1 (configuration not stated)	–	54%	22.9%	28.8%	40.5%	–	10.9%
CCOC(=O)CNC(=O)CCCCSc1ncnc2nc[nH]c12	–	107%	91.9%	101%	-18% (active)	108%	110%
N#Cc1cc(-c2cc3ccccc3o2)oc1N	–	12%	22.9%	8.05% (active)	–	0.443% (active)	5.63% (active)
Clc1nc(Cl)c2c(ncn2C/C=C\Cn2cnc3c(Cl)nc(Cl)nc32)n1	–	-92.2% (active)	-1.6% (active)	-15.4% (active)	–	-94.5% (active)	-44.9% (active)
c1ccc([I+]c2ccccc2)cc1	65.5%	40.8%	64%	31%	–	41.9%	–
CCCCCCCCCCCCCCCCN(C(C)c1ccccc1)S(=O)(=O)c1ccc(OC)c(N)c1 (configuration not stated)	–	99.7%	95.9%	101%	97.6%	100%	108%
CN(C)CCNC(=O)c1cccn2c(=O)c3cc4ccccc4cc3nc12	–	-11.9% (active)	4.71% (active)	-41% (active)	–	-10.2% (active)	-68.6% (active)
COc1cc2nc(Nc3cccc(C(=O)O)c3)nc(N)c2cc1OC	–	96.3%	97.8%	-100% (active)	135%	108%	107%
COc1cc2c(cc1OCCCCCCN1CCN(CC(=O)Nc3ccc(Cl)cc3C(=O)c3ccccc3Cl)CC1)N=CC1CCCN1C2=O (configuration not stated)	–	-83.6% (active)	-7.24% (active)	–	–	-75.9% (active)	–
O=[N+]([O-])c1cccc(N=Cc2ccc3c(c2)OCO3)c1	–	108%	103%	106%	98.3%	112%	102%
